We go through 18 compounds from PubChem BioAssay (NCATS).

Results filed as inconclusive are left out. Unmarked numbers belong to inactive results. Active and inactive are the calls of the source. Calls come from the whole dose curve; as a rule, active = well fitted inhibition curve with a large enough effect; inconclusive = small, poorly fitted or top-dose-only effect; inactive = flat fitted curve, though single readings scatter.

Common to all, as to experiment: Cytotoxic Profiling of Annotated Libraries Using Quantitative High-Throughput Screening (AID 1296008); note: nearly all actives have a fitted effect of over 60% in size
Holding throughout (conditions): Five cell lines viability, CellTiter-Glo ATP luminescence, 48-72 h; max response: stronger effect = lower value

One test concerns CRL-7250. In outline:
(§1)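 Compounds were pin-transferred onto cells and incubated 48 or 72 hr at 37 degree Celsius, 95% humidity. CellTiter-Glo was added, plates sat 10 min at room temperature, then ATP-coupled luminescence was imaged as the viability read-out.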

The subject of another test is HEK293. Put shortly: as §1
For a further test, the system named is HaCat. Put shortly:
as §1

Another test concerns KB-3-1. In outline: as §1
% is set by controls: 0 for no effect and ±100 for the full control effect; potency is the fitted concentration of half-maximal effect.

Regarding `Cc1csc(NC(=O)c2ccc(COc3cccc(Cl)c3)o2)n1`, the max response is -4.74% in the test on CRL-7250, -17.1% with HEK293, 2.26% with HaCat and -1.89% with KB-3-1.
As for `CC(O)/C=C/C1(O)C2(C)COC1(C)CC(O)C2` (configuration not stated), the max response in the test on CRL-7250 was -12.7%; in the test with HEK293, -7.99%; with HaCat, -4.33%; in the test with KB-3-1, -4.44%.
For `CCC(Nc1ncnc2nc[nH]c12)c1nc2cccc(F)c2c(=O)n1-c1ccccc1` (configuration not stated), the values for the max response in the test on CRL-7250, with HEK293 and with HaCat were -7.4%, -7.81% and -6.65%, respectively. In addition, in the test with KB-3-1, the compound was called inactive.
In the case of `COC(=O)Cc1cc2c(c([N+](=O)[O-])c1)N(C(=O)CC[C@H](N)C(=O)O)CC2`, the max response in the test with CRL-7250 is -4.18%; with HEK293 it was -4.25%; in the test on HaCat, -29.1%; in the test with KB-3-1 it was 7.29%.
Consider `C=C1C(=O)OC2/C=C(\CO)CC/C=C(\C=O)CC(OC(=O)CC(C)C)C12` (configuration not stated), for which the max response was -22.7% in the test with CRL-7250, -10.5% in the test with HaCat and -5.58% in the test on KB-3-1. Moreover, the Potency in the test on HEK293 is 12800 nM (active).
`CC[C@]1(O)CC2CN(CCc3c([nH]c4ccccc34)[C@@](C(=O)OC)(c3cc4c(cc3OC)N(C=O)[C@H]3[C@@](O)(C(=O)OC)[C@H](OC(C)=O)[C@]5(CC)C=CCN6CC[C@]43[C@@H]65)C2)C1` (some centres not stated): the results for the Potency with CRL-7250, in the test with HEK293 and in the test with KB-3-1 were 64 nM (active), 32.1 nM (active) and 8.1 nM (active), respectively. Also, the max response in the test with HaCat was 3.94%.
With `N#CC(c1ccnc(OCc2ccc(CN3CCOCC3)cc2)n1)c1nc2ccccc2s1` (configuration not stated), the outcome in the test with CRL-7250 was inactive. Further, the Potency with HEK293 is 5170 nM (active). Further, the max response in the test with HaCat was 0.847%; in the test with KB-3-1, -18.3%.
In the case of `CO[C@H]1/C=C/C=C/C=C/C[C@H](OC(=O)[C@@H](C)NC(=O)C2CCCCC2)[C@H](C)[C@@H](O)/C(C)=C/CCc2cc(O)cc(c2)NC(=O)C1`, the Potency with CRL-7250 is 306 nM (active); with HEK293 it was 343 nM (active); in the test on HaCat, 1090 nM (active); with KB-3-1, 544 nM (active).
In the case of `O=C(Cc1ccc(-c2ccccc2)cc1)NC1CCC1`, in the test on CRL-7250, the result was inactive. Also, the max response with HEK293 was 2.52%; in the test with HaCat, -21.1%; in the test on KB-3-1 it was 4.19%.
As to `CC[C@]12C=CCN3CC[C@@]4(c5cc([C@@]6(C(=O)OC)C[C@H]7C[C@@H](C(C)(F)F)CN(Cc8c6[nH]c6ccccc86)C7)c(OC)cc5N(C)[C@H]4[C@@](O)(C(=O)OC)[C@@H]1OC(C)=O)[C@@H]32`, the Potency was 485 nM (active) in the test on CRL-7250, 172 nM (active) in the test with HEK293 and 137 nM (active) in the test with KB-3-1. Besides, the compound was called inactive with HaCat.
Turning to `COCCOc1cnc2ccn([C@H](C)c3nnc4c(F)cc(-c5cnn(C)c5)cn34)c(=O)c2c1`, the outcome with CRL-7250 was inactive. The max response was 1.47% with HEK293, 4.9% in the test with HaCat and 1.49% in the test on KB-3-1.
As for `CC[C@]1(O)CC2CN(CCc3c([nH]c4ccccc34)[C@@](C(=O)OC)(c3cc4c(cc3OC)N(C)[C@H]3[C@@](O)(C(=O)OC)[C@H](OC(C)=O)[C@]5(CC)C=CCN6CC[C@]43[C@@H]65)C2)C1` (some centres not stated), the Potency with CRL-7250 was 259 nM (active); with HEK293 it was 65.1 nM (active); in the test on KB-3-1, 36.6 nM (active). Further, the max response in the test with HaCat was 4.47%.
With `CC(C)CCC[C@@H](C)[C@H]1CC[C@H]2[C@@H]3CC(=O)[C@H]4C[C@@H](O)CC[C@]4(C)[C@H]3CC[C@]12C`, the max response in the test on CRL-7250 is -2.74%; in the test with HEK293 it was -0.18%; with KB-3-1, -11.4%. Further, the result in the test with HaCat was inactive.
Take `COc1cc(-c2ncn(/C=C\C(=O)OC(C)C)n2)cc(C(F)(F)F)c1`: the Potency with CRL-7250 was 4110 nM (active); in the test on HEK293, 259 nM (active); in the test on HaCat, 2060 nM (active); in the test on KB-3-1, 1840 nM (active).
As to `COc1cc(C)c(C(=O)Oc2cc(C)c(C(=O)Oc3cc(C)c(C(=O)NC(C)C(=O)O)c(O)c3)c(O[C@@H]3O[C@H](CO)[C@@H](O)[C@H](O)[C@H]3OC(C)=O)c2)c(OC)c1` (some centres not stated), the max response in the test with CRL-7250 was -13.8%; in the test with HEK293 it was -3.13%; in the test on HaCat it was -13.9%; in the test with KB-3-1, -6.88%.
The like results for `CC1=C(C(=O)O)/C(=C/CO[C@@H]2O[C@H](COC(=O)/C=C/c3ccc(O)cc3)[C@@H](O)[C@H](O)[C@H]2O)C(O)C1` (some centres not stated) were, in that order, 0.839%, 1.96%, -4.87% and 2.44%.
On to `CNS(=O)(=O)c1ccccc1Nc1nc(Nc2ccc(N3CCN(C)CC3)cc2OC)ncc1Cl`, for which the Potency is 1460 nM (active) in the test on CRL-7250, 1300 nM (active) in the test on HEK293, 2590 nM (active) with HaCat and 920 nM (active) in the test with KB-3-1.
Consider `CC(=O)O[C@@](C)(C(=O)/C=C/C(C)(C)O)[C@H]1[C@H](O)C[C@@]2(C)[C@@H]3CC=C4[C@@H](C=C(O)C(=O)C4(C)C)[C@]3(C)C(=O)C[C@]12C`, for which the Potency in the test with CRL-7250 was 2820 nM (active); in the test on HEK293, 5630 nM (active); in the test on HaCat, 1420 nM (active); in the test on KB-3-1 it was 1000 nM (active).
